This is part of a sample that, as a whole, favours compounds with a hit. Of some 83,000 tested, about 20% had one in any assay.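 Interpretation: 100, growth as untreated; towards 0, rising growth inhibition; 0, no net growth; 0 to -100, cell death. Compounds scoring below 10 were considered active.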 Values without a mark were called inactive. Active and inactive are the calls of the source.
Tests used:
Test in all cases: NCI-60 one-dose screen, 48 h (100 = growth as untreated, 0 = no growth, -100 = all killed)
Conditions in all cases: 10 µM unless noted
K-562 leukemia = tested on: K-562 leukemia
MALME-3M melanoma = tested on: MALME-3M melanoma
MDA-MB-231 breast = tested on: MDA-MB-231 breast
RXF 393 renal = tested on: RXF 393 renal
SF-268 CNS = tested on: SF-268 CNS
SF-295 CNS = tested on: SF-295 CNS
SF-539 CNS = tested on: SF-539 CNS
UACC-257 melanoma = tested on: UACC-257 melanoma
HCT-15 colon = tested on: HCT-15 colon
HT29 colon = tested on: HT29 colon
SNB-75 CNS = tested on: SNB-75 CNS
SNB-19 CNS = tested on: SNB-19 CNS
U251 CNS = tested on: U251 CNS
PC-3 prostate = tested on: PC-3 prostate
SK-MEL-5 melanoma = tested on: SK-MEL-5 melanoma
UACC-62 melanoma = tested on: UACC-62 melanoma
LOX IMVI melanoma = tested on: LOX IMVI melanoma
SK-MEL-28 melanoma = tested on: SK-MEL-28 melanoma
SK-MEL-2 melanoma = tested on: SK-MEL-2 melanoma
M14 melanoma = tested on: M14 melanoma

## N/C(=N\c1nc2c(Br)cccc2s1)C(Br)Br
K-562 leukemia
  growth: 3.75% (active)
MALME-3M melanoma
  growth: -36.7% (active)
MDA-MB-231 breast
  growth: -9.45% (active)
RXF 393 renal
  growth: -51.1% (active)
SF-268 CNS
  growth: 49.2%
SF-295 CNS
  growth: 11.8%
SF-539 CNS
  growth: -28.3% (active)
UACC-257 melanoma
  growth: 51.4%
HCT-15 colon
  growth: -27.7% (active)
HT29 colon
  growth: -11.3% (active)
SNB-75 CNS
  growth: -0.636% (active)
SNB-19 CNS
  growth: 27.7%
U251 CNS
  growth: -28.2% (active)
PC-3 prostate
  growth: 13.5%
SK-MEL-5 melanoma
  growth: 68.3%
UACC-62 melanoma
  growth: -5.13% (active)
LOX IMVI melanoma
  growth: -84.9% (active)
SK-MEL-28 melanoma
  growth: -5.02% (active)
SK-MEL-2 melanoma
  growth: -42.1% (active)

## N#Cc1ccc(/C=N/NC(=O)c2[nH]c3ccc(Br)cc3c2-c2ccccc2)s1
K-562 leukemia
  growth: 8.83% (active)
MALME-3M melanoma
  growth: 50.1%
MDA-MB-231 breast
  growth: 22.1%
RXF 393 renal
  growth: 56%
SF-268 CNS
  growth: 30%
SF-295 CNS
  growth: 11.7%
SF-539 CNS
  growth: 2.47% (active)
UACC-257 melanoma
  growth: 40.9%
HCT-15 colon
  growth: 8.95% (active)
HT29 colon
  growth: 5.64% (active)
SNB-75 CNS
  growth: 49.7%
SNB-19 CNS
  growth: 29.4%
U251 CNS
  growth: 16.5%
PC-3 prostate
  growth: 25%
SK-MEL-5 melanoma
  growth: -40.9% (active)
UACC-62 melanoma
  growth: 23.4%
SK-MEL-28 melanoma
  growth: 58.4%
SK-MEL-2 melanoma
  growth: 30.4%

## CCCSc1nc(Nc2ccc(/C(C)=N\NC(N)=S)cc2)c(C#N)c(-c2ccc(OC)cc2)n1
K-562 leukemia
  growth: 85.1%
MALME-3M melanoma
  growth: 49.2%
MDA-MB-231 breast
  growth: 7.95% (active)
RXF 393 renal
  growth: 10.8%
SF-268 CNS
  growth: 64.5%
SF-295 CNS
  growth: 42.2%
SF-539 CNS
  growth: 18.7%
UACC-257 melanoma
  growth: 93.7%
HCT-15 colon
  growth: 75.7%
SNB-75 CNS
  growth: 56%
SNB-19 CNS
  growth: 39.7%
U251 CNS
  growth: 17.1%
PC-3 prostate
  growth: 99.8%
SK-MEL-5 melanoma
  growth: 58.2%
UACC-62 melanoma
  growth: 87.7%
LOX IMVI melanoma
  growth: 68%
SK-MEL-28 melanoma
  growth: 79.8%
SK-MEL-2 melanoma
  growth: 89.7%

## [Cl][Ru].c1ccc(-c2cccc(-c3ccccn3)n2)nc1.c1ccc(-c2ccnc3c2ccc2c(-c4ccccc4)ccnc23)cc1
K-562 leukemia
  growth: 32.4%
MALME-3M melanoma
  growth: 2.72% (active)
MDA-MB-231 breast
  growth: 32.3%
RXF 393 renal
  growth: 48.4%
SF-268 CNS
  growth: 28.5%
SF-295 CNS
  growth: 95.7%
SF-539 CNS
  growth: 15.3%
UACC-257 melanoma
  growth: 26.9%
HCT-15 colon
  growth: 90.4%
HT29 colon
  growth: 21%
SNB-75 CNS
  growth: 1.93% (active)
SNB-19 CNS
  growth: 23.5%
U251 CNS
  growth: 31.7%
PC-3 prostate
  growth: 23.6%
SK-MEL-5 melanoma
  growth: 73.1%
UACC-62 melanoma
  growth: 14.2%
SK-MEL-28 melanoma
  growth: 31.3%
SK-MEL-2 melanoma
  growth: -36.9% (active)

## O=C(N/N=C/c1ccc(Cl)s1)c1[nH]c2ccc(Br)cc2c1-c1ccccc1
K-562 leukemia
  growth: 6.77% (active)
MALME-3M melanoma
  growth: 53.4%
MDA-MB-231 breast
  growth: 1.52% (active)
RXF 393 renal
  growth: 71.7%
SF-268 CNS
  growth: 42.1%
SF-295 CNS
  growth: 15.5%
SF-539 CNS
  growth: 3.35% (active)
UACC-257 melanoma
  growth: 52%
HCT-15 colon
  growth: 15.6%
HT29 colon
  growth: 3.1% (active)
SNB-75 CNS
  growth: 28.1%
SNB-19 CNS
  growth: 33.2%
U251 CNS
  growth: 16.5%
PC-3 prostate
  growth: 30.2%
SK-MEL-5 melanoma
  growth: -23% (active)
UACC-62 melanoma
  growth: 41.4%
SK-MEL-28 melanoma
  growth: 61.6%
SK-MEL-2 melanoma
  growth: 13.1%

## Cc1ccc2ccc3ccc(C)nc3c2n1.Cc1ccc2ccc3ccc(C)nc3c2n1.Oc1c(Cl)cc(Cl)c2ccc(CN3CCCCC3)nc12.[Ru]
MALME-3M melanoma
  growth: -85.1% (active)
MDA-MB-231 breast
  growth: -84% (active)
RXF 393 renal
  growth: -84.1% (active)
SF-268 CNS
  growth: -54.8% (active)
SF-295 CNS
  growth: -84.2% (active)
SF-539 CNS
  growth: -88.2% (active)
UACC-257 melanoma
  growth: -69.4% (active)
M14 melanoma
  growth: -94.1% (active)
HCT-15 colon
  growth: -81.3% (active)
HT29 colon
  growth: -61.7% (active)
SNB-75 CNS
  growth: -71% (active)
SNB-19 CNS
  growth: -86.4% (active)
U251 CNS
  growth: -54.5% (active)
PC-3 prostate
  growth: -82.6% (active)
SK-MEL-5 melanoma
  growth: -97.9% (active)
UACC-62 melanoma
  growth: -74% (active)
LOX IMVI melanoma
  growth: -91.2% (active)
SK-MEL-28 melanoma
  growth: -89.9% (active)
SK-MEL-2 melanoma
  growth: -83.1% (active)

## CN1CCc2c(sc3ncnc(N/N=C/c4ccc(Cl)c(Cl)c4)c23)C1
K-562 leukemia
  growth: 27.4%
MALME-3M melanoma
  growth: 38.6%
MDA-MB-231 breast
  growth: 13.7%
RXF 393 renal
  growth: 42.1%
SF-268 CNS
  growth: 61.1%
SF-295 CNS
  growth: 34.7%
SF-539 CNS
  growth: -61.6% (active)
UACC-257 melanoma
  growth: 92.4%
HCT-15 colon
  growth: 3.04% (active)
SNB-75 CNS
  growth: 79.5%
SNB-19 CNS
  growth: 42%
U251 CNS
  growth: -43.6% (active)
PC-3 prostate
  growth: 53.6%
SK-MEL-5 melanoma
  growth: 86.6%
UACC-62 melanoma
  growth: -26.8% (active)
SK-MEL-28 melanoma
  growth: 21.4%
SK-MEL-2 melanoma
  growth: 117%

## COc1cc(N=Cc2sc(Nc3nccs3)nc2O)cc(OC)c1OC
K-562 leukemia
  growth: 84.4%
MALME-3M melanoma
  growth: 79.2%
MDA-MB-231 breast
  growth: 79.1%
RXF 393 renal
  growth: 99.5%
SF-268 CNS
  growth: 78.8%
SF-295 CNS
  growth: 69.9%
SF-539 CNS
  growth: 90.5%
UACC-257 melanoma
  growth: 92.6%
HCT-15 colon
  growth: 71.4%
HT29 colon
  growth: 109%
SNB-75 CNS
  growth: 73.6%
SNB-19 CNS
  growth: 78.2%
U251 CNS
  growth: 84.7%
PC-3 prostate
  growth: 80.9%
SK-MEL-5 melanoma
  growth: 87.6%
UACC-62 melanoma
  growth: 75.5%
SK-MEL-28 melanoma
  growth: 84.2%
SK-MEL-2 melanoma
  growth: 74%

## COc1cccc(NC2=CC(=O)C(C)=C(C)C2=O)c1
K-562 leukemia
  growth: 12.5%
MALME-3M melanoma
  growth: 101%
MDA-MB-231 breast
  growth: 41.4%
RXF 393 renal
  growth: 55.8%
SF-268 CNS
  growth: 74.5%
SF-295 CNS
  growth: 105%
SF-539 CNS
  growth: 21.7%
UACC-257 melanoma
  growth: 54.7%
HCT-15 colon
  growth: 91.9%
HT29 colon
  growth: 98.3%
SNB-75 CNS
  growth: 99.8%
SNB-19 CNS
  growth: 97.7%
U251 CNS
  growth: 95.1%
PC-3 prostate
  growth: 36.3%
UACC-62 melanoma
  growth: 91.8%
SK-MEL-28 melanoma
  growth: 96.5%
SK-MEL-2 melanoma
  growth: 83.6%
